# Bioassay records from PubChem BioAssay.
# Only some compounds are listed: those with a hit (about 10% of all), similar ones and a draw of the others.
# HP1b binding inh = blocks HP1-beta chromodomain binding to methylated histone tails; P83916; AID 540317; 0.56% of 390,000 active; Potency, µM (doses to about 114 µM), for the others: at the highest dose activity change, negative = inhibition, hits mostly inhibitors; AlphaScreen HP1-beta / biotin-H3K9me3 peptide binding; also: potency is read from the fitted curve at half-maximal effect; nearly all actives have a fitted effect of over 70% in size
#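 HP1-beta protein (50 nM final) preincubated 30 min at room temperature with biotinylated H3(1-18)K9me3 peptide (50 nM) in PBS pH 7.4, 0.01% Tween-20, then compound added for 30 min. AlphaScreen streptavidin donor/nickel chelate acceptor beads (10 ug/mL final), 30 min dark, luminescence read.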
# GLS inh = blocks human kidney-isoform glutaminase activity | AID 624170 | O94925 | 0.21% of 410,000 active | GLS enzymatic activity, qHTS titration | Potency, µM (doses to about 45.5 µM), inactives show at the top dose activity change, negative = inhibition, usual class: inhibitors; also: potency is read from the fitted curve at half-maximal effect; % is scaled to controls: 0 for no effect and ±100 for the full control effect
#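 Glutamate formation by hKGA was monitored fluorometrically using coupled glutamate oxidase, HRP and Amplex Red. Substrate was added as 1 mM L-glutamine solution; incubation was 30 min at RT after an initial read.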
# JMJD2A Tudor = blocks the human JMJD2A Tudor domain; Potency, µM (doses to about 114 µM), for the others: top-dose activity change, negative = inhibition, usual class: inhibitors; AlphaScreen JMJD2A-Tudor / H3K4me3 peptide binding; 4.4% of 390,000 active; also: potency is read from the fitted curve at half-maximal effect; % is scaled to controls: 0 for no effect and ±100 for the full control effect; nearly all actives have a fitted effect of over 50% in size
# Target sequence (O75164 whole entry, looked up, the tested form may be a part): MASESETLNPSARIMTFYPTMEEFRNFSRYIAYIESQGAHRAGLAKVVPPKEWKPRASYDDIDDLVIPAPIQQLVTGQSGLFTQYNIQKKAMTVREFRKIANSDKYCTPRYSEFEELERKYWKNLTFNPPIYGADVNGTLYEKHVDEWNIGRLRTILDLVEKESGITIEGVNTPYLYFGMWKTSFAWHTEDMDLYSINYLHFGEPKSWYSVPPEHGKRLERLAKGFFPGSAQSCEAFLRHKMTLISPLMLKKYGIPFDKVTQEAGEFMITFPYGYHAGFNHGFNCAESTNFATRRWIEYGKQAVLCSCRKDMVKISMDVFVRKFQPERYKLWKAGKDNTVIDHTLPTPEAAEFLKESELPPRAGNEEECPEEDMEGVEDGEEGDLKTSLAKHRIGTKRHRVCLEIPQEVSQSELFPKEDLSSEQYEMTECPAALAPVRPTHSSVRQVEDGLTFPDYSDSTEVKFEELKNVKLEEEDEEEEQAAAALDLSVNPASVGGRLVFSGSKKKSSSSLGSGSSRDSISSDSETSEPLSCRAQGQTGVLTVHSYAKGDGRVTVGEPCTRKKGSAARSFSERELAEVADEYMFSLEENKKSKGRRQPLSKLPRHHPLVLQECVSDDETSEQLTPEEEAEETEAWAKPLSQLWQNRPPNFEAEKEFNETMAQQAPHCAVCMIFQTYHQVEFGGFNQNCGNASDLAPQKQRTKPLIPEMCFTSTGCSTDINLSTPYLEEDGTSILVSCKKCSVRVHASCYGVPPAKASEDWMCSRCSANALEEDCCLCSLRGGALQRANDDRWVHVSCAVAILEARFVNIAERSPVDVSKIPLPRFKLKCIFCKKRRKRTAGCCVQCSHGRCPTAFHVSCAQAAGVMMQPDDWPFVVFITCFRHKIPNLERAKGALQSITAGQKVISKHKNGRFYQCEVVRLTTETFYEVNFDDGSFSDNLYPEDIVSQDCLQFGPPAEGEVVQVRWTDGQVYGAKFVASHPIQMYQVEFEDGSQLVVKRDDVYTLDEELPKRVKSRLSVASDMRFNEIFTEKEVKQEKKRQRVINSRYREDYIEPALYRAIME
# G9a block = inhibitors of human histone lysine methyltransferase G9a. G9a H3K9 monomethylation, AlphaScreen, 2 h. Potency, µM (titrated, usually from 102 µM), for the others: top-dose activity, negative = inhibition, hits mostly inhibitors. AID 504332. Q96KQ7. 8.8% of 350,000 active; also: potency is read from the fitted curve at half-maximal effect; % is scaled to controls: 0 for no effect and ±100 for the full control effect; nearly all actives have a fitted effect of over 75% in size
#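 Methyltransferase reactions run at room temperature for 2 h (20 nM enzyme, 500 nM biotin-H3K9 peptide, 20 uM SAM) after a 15 min compound preincubation; product detected by AlphaScreen beads and anti-H3K9me1 antibody.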
# BAZ2B block = blocks human BAZ2B; Q9UIF8; AlphaScreen BAZ2B-H3K14Ac peptide displacement; Potency, µM (series often up to 114 µM), for inactives: at the highest dose activity change, negative = inhibition, actives largely listed as inhibitors; 4.4% of 360,000 active; AID 504333; also: potency is read from the fitted curve at half-maximal effect; % is scaled to controls: 0 for no effect and ±100 for the full control effect; nearly all actives have a fitted effect of over 60% in size
#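 BAZ2B 50 nM plus b-H3(5-23)K14Ac 50 nM, PBS pH 7.4/0.01% Tween-20, 30 min RT; compound added (max 110 uM), 30 min RT; streptavidin donor/Ni-chelate acceptor beads 10 ug/mL final, 20 min dark; AlphaScreen read.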
# L3MBTL1 block = blocks human L3MBTL1; Q9Y468; AlphaScreen L3MBTL1–H3K9me1 peptide binding; Potency, µM (highest dose often 57.1 µM), for inactives: at the highest dose activity, negative = inhibition, usual class: inhibitors; 0.66% of 230,000 active; also: potency is read from the fitted curve at half-maximal effect; % is scaled to controls: 0 for no effect and ±100 for the full control effect; nearly all actives have a fitted effect of over 60% in size
#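 L3MBTL1 50 nM + b-AHA-H3(1-15)K9me1 75 nM, 30 min RT; compound added, 30 min RT; streptavidin donor/Ni-chelate acceptor beads 10 ug/mL each final, 30 min RT dark; AlphaScreen read.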
# 12-hLO cuvette = confirmation of human 12-lipoxygenase inhibitors, 8HQ series round 1; purified 12-hLO, cuvette UV 234 nm product formation; AID 2163; Potency, µM, hits mostly inhibitors; shares compounds with BAZ2B block; 60% of 35 active;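 active = compounds that slowed 12-hLO product formation enough to yield a measured IC50 potency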
# JMJD2E inh = inhibitors of human JMJD2E demethylase, 8HQ series round 1; JMJD2E demethylase, FDH-coupled NADH fluorescence (FDH is formaldehyde dehydrogenase); Potency, µM (highest dose often 57 µM), inactives show at the highest dose activity, negative = inhibition, most hits filed as inhibitors; 89% of 130 active; AID 493212; shares compounds with BAZ2B block
# ME-1 growth = reduces ME-1 leukemia cell proliferation; Potency, µM (highest dose often 56.1 µM), inactives show at the top dose activity change, negative = inhibition, usual class: inhibitors; AID 504370; ME-1 cell proliferation, ATP luminescence, 48 h; 20% of 140 active; shares compounds with BAZ2B block
# The depositor's hits bear a star; i = inactive; ? = inconclusive; nt = no result given; [ ] = remark or other dose. Unless noted, calls follow the shape of the dose curve; as a rule, active = well fitted curve in the direction sought with a large enough effect; inconclusive = small, poorly fitted or top-dose-only effect, or another doubt; inactive = no such curve, though single readings can be large; an effect the other way counts as inactive or inconclusive.
SMILES,HP1b binding inh,GLS inh,JMJD2A Tudor,G9a block,BAZ2B block,L3MBTL1 block,ME-1 growth,others
O=C1Nc2cc(C(=O)NCCN3CCCCCC3)ccc2S/C1=C/c1ccccc1F,nt,0.3%,nt,nt,nt,nt,nt,
COc1ccc(Oc2nc(-c3ccccn3)ncc2OC)cc1,31.8%,4.9%,89.1µM*,?,28.2µM*,?,?,
Cc1ccc2ncnc(NCc3ccco3)c2c1,5.1%[57 µM],nt,-4.6%[57.1 µM],nt,nt,nt,nt,
COc1cccc2c1C(=O)c1c(O)c3c(c(O)c1C2=O)C[C@@](O)(C(C)=O)C[C@@H]3O[C@H]1C[C@H](N)[C@H](O)[C@H](C)O1,-16.3%,-0.3%,?,35.5µM*,35.5µM*,-20.2%,0.251µM*,
CN(C)c1nc(-c2ccccn2)nnc1-c1ccccc1,48.0%,8.8%,3.98µM*,24.0%,0.794µM*,nt,15.8µM*,
COC(=O)c1ccccc1NC(=O)CN(c1ccc(Cl)cc1)S(=O)(=O)c1ccc(OC)cc1,17.9%,-9.5%,-5.2%,?,2.7%,nt,nt,
Cc1ccc(NC(=O)Cn2nc(-c3ccccc3)nc(Cc3ccc(Cl)cc3)c2=O)cc1,24.5%,2.6%,-10.7%,-0.3%[59 µM],-3.0%,nt,nt,
CCOc1nc(C#N)nc(N2CCOCC2)n1,15.1%[57 µM],nt,10.0%[57.1 µM],nt,nt,nt,nt,
Cc1cc(O)c(C=O)c2c1C(=O)Oc1c(COC(=O)/C=C/C(=O)O)c(O)c(C(=O)O)c(C)c1O2,nt,nt,nt,?,nt,nt,9.7%,
CCOc1cc2[nH]c(=O)n(CCCCC(=O)N3CCN(c4ccccc4OC)CC3)c(=O)c2cc1OCC,26.3%,4.2%,-8.7%,-0.4%[59 µM],0.9%,nt,nt,
CCCC(=O)Nc1cccc(OCc2cc(=O)n3cccc(C)c3n2)c1,2.1%[57 µM],-5.9%,-6.8%,-2.9%[59 µM],-3.1%,nt,nt,
CCOC(=O)c1cnc(-n2nc(C)cc2C)nc1N(C)C,?,1.9%,50.8%,?,-3.4%,-1.7%,nt,
CCC(=O)NC(C)c1cc(Cl)c2cccnc2c1O (configuration not stated),44.4%,19.2%,79.4µM*,37.1%[12.7 µM],31.6µM*,?,nt,12-hLO cuvette=50µM*;JMJD2E inh=28.9µM*
O=S1(=O)C2CC3C=CC2(O3)C(O)C(Cc2ccccc2)N1Cc1cccc(F)c1 (configuration not stated),25.4%,nt,-4.8%,nt,nt,nt,nt,
CCc1sc(N)nc1-c1ccccc1,-10.3%,19.2%,-35.6%,?,?,-14.4%,-7.3%[25.6 µM],
Nc1nc(-c2ccc3c(c2)NC(=O)CO3)cs1,-1.2%,21.4%,?,?,?,nt,-1.7%[25.6 µM],
CC(=O)NC(C)c1cc(Cl)c2cccnc2c1O (configuration not stated),27.4%,17.5%,79.4µM*,27.1%[12.7 µM],35.5µM*,?,nt,12-hLO cuvette=i;JMJD2E inh=28.9µM*
CCCCSCCCNC(=O)c1c[nH]c2ccc(S(=O)(=O)Nc3cccc(OC)c3)cc2c1=O,36.6%,2.2%,-8.7%,-7.4%[59 µM],2.3%,nt,nt,
CC(=O)NCc1cc(Cl)c2cccnc2c1O,nt,nt,nt,11.7%[12.7 µM],10µM*,22.4µM*,nt,12-hLO cuvette=i;JMJD2E inh=20.4µM*
